High-throughput results from PubChem BioAssay.
This is a sample that favours compounds with a hit; in the whole collection about 6.6% have one here.
FBA Mtb inh – Mtb FBA enzyme inhibitors, primary screen, biochemical, fluorescence, strain H37Rv | inhibition, % at 1 µM | 360,000 tested, 2.3% active | Fructose-bisphosphate aldolase (Mycobacterium tuberculosis (strain ATCC 25618 / H37Rv)), … | AID 588726, 2011 | purified M. tuberculosis FBA, fluorescence read-out; in the data active = inhibition above about 27%
Target sequence (P9WQA3 whole entry, looked up): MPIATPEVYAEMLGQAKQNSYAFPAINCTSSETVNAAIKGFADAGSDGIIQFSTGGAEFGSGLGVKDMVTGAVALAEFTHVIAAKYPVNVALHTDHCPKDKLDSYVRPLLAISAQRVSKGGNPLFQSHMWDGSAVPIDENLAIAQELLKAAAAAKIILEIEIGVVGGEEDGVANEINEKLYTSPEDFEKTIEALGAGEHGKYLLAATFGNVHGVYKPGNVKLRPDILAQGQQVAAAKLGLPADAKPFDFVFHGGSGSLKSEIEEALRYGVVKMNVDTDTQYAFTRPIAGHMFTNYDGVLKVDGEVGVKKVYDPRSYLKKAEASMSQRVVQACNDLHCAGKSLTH
BoNT A protease – BoNT/A light chain protease inhibitors, primary screen, biochemical, flow cytometry, MLPCN library. Botulinum neurotoxin type A light chain protease (Clostridium botulinum A str. ATCC 3502). multiplex microsphere protease substrate cleavage. inhibition, % at 10 µM. 360,000 tested, 0.17% active. AID 588499, 2011
Anthrax LF inh2 – Bacillus anthracis LF protease inhibitors, primary screen, biochemical, multiplex microsphere, MLPCN library | Lethal factor (Bacillus anthracis), P15917 | multiplex microsphere protease cleavage assay | inhibition, % at 10 µM | 360,000 tested, 0.12% active | AID 588501, 2011
Bead autofluor – compound fluorescence in toxin protease inhibitor counterscreen. fluorescence intensity (concentration not given with the values). 360,000 tested, 3.1% active. compound autofluorescence counterscreen, microsphere flow cytometry; hits give high values; in the data active = fluorescence intensity above about 16000; inconclusive = no clear call, values can overlap the other calls
BoNT F protease – BoNT/F light chain protease inhibitors, primary screen, biochemical, flow cytometry, MLPCN library | Botulinum neurotoxin type F light chain protease (Clostridium botulinum) | Multiplex microsphere protease cleavage assay | inhibition, % at 10 µM | 360,000 tested, 0.22% active | AID 588497, 2011; in the data active = inhibition above about 35%, passing the limit was not always enough; inconclusive = no clear call, values can overlap the other calls
GDH-TPI inh – GDH-TPI coupling enzyme inhibitors, primary screen, artefact control for M. tuberculosis FBA inhibitor project, biochemical, absorbance, full deck; GDH-TPI coupled enzyme counterscreen, NADH absorbance; 360,000 tested, 1.2% active; AID 588335, 2011; inhibition, % at 4.8 µM; in the data active = inhibition above about 30%
Of the large screens only hits and unclear results are named; the others gave an inactive call. Cut-off read from the data, not from the text of the source, unless noted: active = inhibition above about 30%; inconclusive = no clear call, values can overlap the other calls; inactive = below that.

O=C1N=C(N2CCCC2)S/C1=C\C=C\c1ccccc1	BoNT F protease 41
COc1ccc(NC(=O)C2(c3ccc(NC(=O)c4ccc(OC)cc4)cc3)CCCC2)cc1	none
CC1=C(/C=C/C(C)=C/C=C/C(C)=C/C(=O)Nc2ccc(O)cc2)C(C)(C)CCC1	GDH-TPI inh 35
CCn1cc(/C=C(\NC(=O)c2ccc(OC)c(OC)c2)C(=O)NCCCN2CCOCC2)c2ccccc21	GDH-TPI inh 41
Cc1cc(OCC(=O)N[C@H](C(=O)O)c2ccccc2)c2c3c(c(=O)oc2c1)CCC3	FBA Mtb inh 114
CCOC(=O)C1(C)CCCCCN1C(=O)c1ccc(C(=O)OC)cc1 (stereo not drawn)	none
Cc1cc(Cl)ccc1OCc1cn2cccnc2n1	none
CCc1nc2ccc(C(=O)NCCCN3CCCC3=O)cn2c1N(CC)C(=O)NCCc1ccccc1	none
O=C(COc1ccc(F)cc1Br)Nc1ccccc1N1CCCC1	none
COc1ccccc1NC(=O)CSc1nc(N)cc(N)n1	Bead autofluor 21327
CN1CCC(=NNC(=O)C(=O)Nc2ccccc2F)CC1	none
Cc1cc(C(=O)NCc2cc(C)n(C)n2)sc1-c1ccccc1	Bead autofluor 18215
O=C(O)c1cccnc1SC1CC(=O)N(Cc2ccccc2)C1=O (stereo not drawn)	none
O=C(CNC1CCCCC1)NN=C(c1ccccc1)c1ccccc1	none
C=CCn1c(O)c(/C=N/N2CCCCC2c2cccnc2)c(=O)[nH]c1=S (stereo not drawn)	GDH-TPI inh 31
CCOC(=O)c1cc(CC)sc1NC(=O)Cc1ccccc1	BoNT A protease inconclusive, Bead autofluor 20942
Cc1cc(/C=C(\C#N)C(=O)NCc2ccco2)c(C)n1C1CCCC1	none
O=S(=O)(c1ccc(N2CC=C(c3ccccc3)CC2)nc1)N1CCCC1	BoNT A protease inconclusive, Bead autofluor 24332
Cn1c(=O)c2c(nc(CN3CCN(C(c4ccccc4)c4ccccc4)CC3)n2CC(N)=O)n(C)c1=O	Bead autofluor 21667
CCCNC(=O)NC(=O)COC(=O)CNS(=O)(=O)/C=C/c1ccccc1	none
Nc1ccn(C2OC(COC(=O)C34CC5CC(CC(C5)C3)C4)C(O)C2O)c(=O)n1 (stereo not drawn)	none
C=CCOc1ccc(/C(O)=C2\C(=O)C(=O)N(CCOC)C2c2cccnc2)cc1 (stereo not drawn)	GDH-TPI inh 34
COCCn1c(=NC(=O)CN2C(=O)CCC2=O)sc2cc(S(N)(=O)=O)ccc21	none
CCCCC1SC(N)=NC1=O (stereo not drawn)	none
CCOC(=O)c1cnc(Nc2nc3ccccc3o2)nc1C	Bead autofluor 20539
CC(OC(=O)CNC(=O)C12CC3CC(CC(C3)C1)C2)C(=O)Nc1ncc(Cl)cc1Cl (stereo not drawn)	Bead autofluor 18610
O=C(N/N=C/c1cc2cc3c(cc2nc1Cl)OCO3)c1ccncc1	BoNT F protease inconclusive, GDH-TPI inh 69
O=S(=O)(Nc1ncccn1)c1ccc(NC(=S)NCc2cccnc2)cc1	none
CCOC(=O)C1(Cc2ccc(Cl)cc2)CCN(C(=O)c2cc(C)nc(C)n2)CC1	none
CCOc1ccc(NS(=O)(=O)c2ccc(C(=O)N(C)CC(=O)Nc3cccc(OC)c3)cc2)cc1	none
O=C(Cn1cnc2ccccc21)NCc1ccccc1	Bead autofluor 21986
COc1cccc(CNC(=O)COc2cc3c(c4oc(=O)cc(C)c24)CCC(C)(C)O3)c1	FBA Mtb inh 168
Nc1ccc2c(C(F)(F)F)cc(=O)oc2c1	FBA Mtb inh 63
FC(F)C(F)(F)Oc1cccc(Nc2nccn3c(-c4cccc5ccccc45)cnc23)c1	none
Cn1c(=O)n(C)c2cc(/C=N/N=C3/NC(=O)C(CC(=O)O)S3)ccc21 (stereo not drawn)	GDH-TPI inh 38
COc1cc(C2N3CC4(C)CN2CC(C)(C3)C4)ccc1O (stereo not drawn)	none
NC(=O)c1nsc(C(=O)N(CC(=O)NC2CCCC2)Cc2ccc3c(c2)OCO3)c1N	none
CCNC(=O)C(Cc1ccccc1)NC(=O)OCc1ccccc1 (stereo not drawn)	none
CCN(CC)CCCN(Cc1cc2cc3c(cc2[nH]c1=O)OCO3)C(=S)NCCCN(C)C	BoNT F protease inconclusive
O=C(N/N=C/c1ccc2c(c1)OCO2)c1ccc(NS(=O)(=O)c2cccs2)cc1	GDH-TPI inh 33
Cc1ccc(C(=O)N/C(=C\c2ccc([N+](=O)[O-])cc2)C(=O)NCCc2ccccc2)cc1	Bead autofluor 25796
C=CCNC(=S)NNC(=O)c1ccccc1	none
CC1CCN(C(=O)c2cc3nc(-c4ccccc4)cc(-c4ccccc4)n3n2)CC1	Bead autofluor 20793
CC1=CC(=C2C(=O)c3ccccc3C2=O)C=C(C)O1	none
O=C(N/N=C/c1ccc([N+](=O)[O-])o1)c1ccc(NS(=O)(=O)c2cccs2)cc1	none
C=CCOC(=O)C1=C(C)Nc2nnnn2C1c1ccc(OC)cc1OC (stereo not drawn)	none
CCCCOC(=O)Nc1ccc(N2CCOCC2)cc1	BoNT A protease inconclusive, Bead autofluor 20906
COc1cc(/C=N/NC(=O)c2ccncc2)ccc1O	none
N#Cc1c(N)nc2c(c1-c1ccc3c(c1)OCO3)CCc1ccccc1-2	FBA Mtb inh 31
O=C1C(Cc2ccccc2)Nc2ncnc(N3CCN(c4ccccc4)CC3)c2N1Cc1ccc(Cl)cc1 (stereo not drawn)	none
COc1cccc(CNc2nc3nc(C)c(Cl)c(C)n3n2)c1	none
CCCc1cc(=O)oc2c3c(cc(OCC(=O)N4CCC[C@H]4C(=O)O)c12)OC(C)(C)CC3	FBA Mtb inh active
Cc1cc(NC(=O)CN2CCN(c3ccccc3O)CC2)no1	Bead autofluor 17083
O=C(NCCC(NS(=O)(=O)OCC(Cl)(Cl)Cl)c1ccccc1)C(F)(F)F (stereo not drawn)	none
Cc1cc(C)cc(OCCCn2ccnc2)c1	none
Cc1cc(OCC(=O)N[C@@H](Cc2ccccc2)C(=O)O)c2c3c(c(=O)oc2c1)CCC3	FBA Mtb inh 137
Cc1ccc(NC(=S)C2=C(O)c3ccccc3N(C)S2(=O)=O)cc1	GDH-TPI inh 38
O=C(CN(Cc1ccc(Cl)cc1)C(=O)CNS(=O)(=O)c1ccccc1)NCC1CCCO1 (stereo not drawn)	none
CCC(=O)Nc1ccc(S(=O)(=O)Nc2cccc(C)c2)cc1OC	Bead autofluor 23804
